Results as given in PubChem BioAssay (NCI).
This is part of a sample that, as a whole, favours compounds with a hit. Of some 83,000 tested, about 20% had one in any assay.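 Treatment: one concentration, 48 hours, 96-well format. Scoring: percent growth, with anything below 10 considered active.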 A number with no mark means an inactive call. Calls of active or inactive are those of the source.

Key:
Test in all cases: NCI-60 one-dose screen, 48 h (100 = growth as untreated, 0 = no growth, -100 = all killed)
Conditions in all cases: 10 µM unless noted
[1] = tested on: SR leukemia
[2] = tested on: RPMI-8226 leukemia
[3] = tested on: OVCAR-8 ovarian
[4] = tested on: OVCAR-5 ovarian
[5] = tested on: OVCAR-4 ovarian
[6] = tested on: SK-OV-3 ovarian
[7] = tested on: IGROV1 ovarian
[8] = tested on: OVCAR-3 ovarian
[9] = tested on: HS 578T breast
[10] = tested on: NCI/ADR-RES ovarian
[11] = tested on: T-47D breast
[12] = tested on: BT-549 breast
[13] = tested on: MDA-MB-435 melanoma
[14] = tested on: SW-620 colon
[15] = tested on: MCF7 breast
[16] = tested on: HCC-2998 colon
[17] = tested on: KM12 colon
[18] = tested on: HCT-116 colon

Structure (SMILES)	growth [1]	growth [2]	growth [3]	growth [4]	growth [5]	growth [6]	growth [7]	growth [8]	growth [9]	growth [10]	growth [11]	growth [12]	growth [13]	growth [14]	growth [15]	growth [16]	growth [17]	growth [18]
O=C1/C(=C/c2ccc(Cl)cc2Cl)CN(S(=O)(=O)c2ccccc2)C/C1=C\c1ccc(Cl)cc1Cl	-11.6% (active)	-21.9% (active)	13.6%	-3.2% (active)	22.6%	44.7%	-24.3% (active)	-36.4% (active)	37.9%	20.5%	23.7%	-72.8% (active)	3.98% (active)	-15.2% (active)	13.9%	-15.3% (active)	-57.2% (active)	–
CN1/C(=C\C=C\C2=[N+](C)c3ccccc3C2(C)C)C(C)(C)c2ccccc21	-32.8% (active)	-8.69% (active)	1.34% (active)	20.9%	10.5%	-2.66% (active)	2.4% (active)	2.1% (active)	23.4%	14.3%	-9.24% (active)	-17.7% (active)	-48.9% (active)	8.18% (active)	-2.53% (active)	–	-64.9% (active)	0.854% (active)
Oc1ccc2c(=S)cc(-c3ccc(Br)cc3)oc2c1O	1.21% (active)	-8.44% (active)	-6.62% (active)	67.9%	-1.04% (active)	62.3%	19%	-21.7% (active)	84%	-8.87% (active)	2.92% (active)	44.6%	23.3%	5.25% (active)	-31.9% (active)	73.8%	12.9%	–
COc1cc(C2C(C(=O)c3cccs3)=C(O)C(=O)N2CCN2CCOCC2)cc(OC)c1OC (centres undefined)	111%	108%	113%	108%	110%	109%	100%	102%	112%	107%	104%	107%	99.5%	97.2%	95.1%	101%	98.3%	–
O=c1c2c3c(sc2n2c(CCl)nnc2n1Cc1ccccc1)CCCC3	-33.9% (active)	-38.8% (active)	7.48% (active)	-58.9% (active)	-99.3% (active)	103%	-42.9% (active)	-98.4% (active)	-36.1% (active)	19%	-69.9% (active)	-93.5% (active)	-64.5% (active)	-82.9% (active)	-79.9% (active)	-69.3% (active)	-69.6% (active)	–
COc1cc2nc3cc([N+](=O)[O-])ccc3c(NCCCNCC(C)(C)O)c2cc1OC	5.93% (active)	-9.27% (active)	-45% (active)	-3.65% (active)	-37.2% (active)	-46% (active)	-18% (active)	-60.3% (active)	-18.6% (active)	87.6%	-40.6% (active)	-71.3% (active)	-85.8% (active)	-11.8% (active)	-33.5% (active)	-70.2% (active)	-47.2% (active)	–
Cc1ccc2cnc(N)c(C#Cc3cncc(C(=O)Nc4ccc(CN5CCN(C)CC5)c(C(F)(F)F)c4)c3)c2c1	-31.2% (active)	-31.4% (active)	-85.4% (active)	-89% (active)	-88% (active)	-17.5% (active)	-59.8% (active)	-97.6% (active)	-39.2% (active)	-67.2% (active)	-65.2% (active)	-75.1% (active)	-96.6% (active)	-86.1% (active)	-85.8% (active)	-82.9% (active)	-82.6% (active)	–
Cc1ccn2c(-c3csc(Nc4cccc(O)c4)n3)c(C)nc2c1	-24.8% (active)	-4.74% (active)	40.1%	38.5%	36.7%	-25.2% (active)	14.1%	-14% (active)	19.2%	14.4%	34%	25%	-34.6% (active)	33.4%	6.08% (active)	–	29.9%	27.6%
CCOC(=O)c1c2ncccc2n2c(=O)n(-c3ccc(Cl)cc3)nnc12	91.4%	92.8%	57.1%	67.7%	84.6%	92.2%	85.6%	95.2%	93.9%	59.8%	61.1%	43.6%	49.7%	105%	76.6%	–	70.7%	86.9%
O=[N+]([O-])c1cccc(C2CC(c3ccccc3)=Nc3ccccc3S2)c1 (centres undefined)	-40.3% (active)	16.1%	61.9%	109%	81.7%	97.7%	91.8%	88%	95.9%	98.3%	84.9%	78.5%	112%	25.6%	16.2%	108%	35.7%	–
O=C(NCc1cccc(C(F)(F)F)c1)[C@H](CCC(=O)N1CCN(C2CCCCC2)CC1)N1C(=O)[C@@H](N2C(=O)OC[C@@H]2c2ccccc2)[C@H]1/C(Cl)=C/c1ccccc1	-36.3% (active)	14.1%	64.3%	87%	51.6%	56%	36.8%	47.6%	50%	35.7%	61.3%	60.1%	52.1%	74.9%	29.6%	31.9%	34.5%	–
Cc1cc(Nc2nc(-c3cccnc3)nc3ccccc23)n[nH]1	15.5%	98.8%	80.6%	65.9%	60.8%	21.9%	28.9%	59%	5.1% (active)	69.3%	27.2%	47.2%	56.2%	47%	23%	–	19.1%	30.9%
Cc1nc2sc(C(=O)Nc3cccc4c3OCCO4)c(N)c2cc1C(C)O (centres undefined)	26.4%	26.5%	49.5%	73.7%	69.4%	-11.4% (active)	49%	7.73% (active)	33.5%	31%	-13.2% (active)	56.1%	-39.2% (active)	22.4%	11.2%	66.5%	20.7%	–
O=C1CCc2c(sc3[nH]c(=S)n(Cc4ccccc4)c(=O)c23)C1	15.5%	3.36% (active)	14.3%	9.59% (active)	21.8%	22.2%	34.2%	9.16% (active)	-3.81% (active)	4.56% (active)	6.69% (active)	10.6%	15%	15.4%	15.8%	–	5.93% (active)	6.51% (active)
CCN(CC)Cc1cc(Nc2c3ccc(Cl)cc3nc3c(C)cccc23)ccc1O	-18.9% (active)	-14.6% (active)	-42.6% (active)	-37.7% (active)	-96% (active)	-10.3% (active)	-49.3% (active)	-71.6% (active)	-24.4% (active)	-49.8% (active)	-70.5% (active)	-54.3% (active)	-89.6% (active)	-14% (active)	-61.6% (active)	–	-45.4% (active)	-73.2% (active)
O=C1OC2C(I)C3CC2C1C3c1ccccc1 (centres undefined)	86.8%	106%	112%	93%	96.3%	116%	111%	120%	143%	101%	95.2%	152%	131%	96.1%	109%	105%	108%	–
CN(C)c1ccc(/C=C\C2=[N+](C)c3ccccc3C2(C)C)cc1	25%	66.5%	20.8%	27.9%	35.5%	-11.6% (active)	9.25% (active)	-9.9% (active)	9.83% (active)	84.1%	0.627% (active)	-4.12% (active)	3.88% (active)	10.3%	3.95% (active)	–	-21.1% (active)	7.97% (active)
